The record followed here is PubChem BioAssay.

Assay [1] in a line: antimalarial activity against Dd2 strain (AID 2302;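 active means growth inhibition above 50% at the single 2 µM test dose, taken to imply half-maximal potency below 2 µM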;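 further: 0% = DMSO untreated growth and 100% = chloroquine plus artemisinin killed control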). Conditions: P. falciparum Dd2 in RBCs, LDH growth readout, 72 h; at 2 µM; active compounds read high.
Assay [2] can be described thus: HepG2 cytotoxicity, primary screen, cytotoxicity control for P. falciparum antimalarial project, cell-based, ATP luminescence (AID 2303;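 active means inhibition above 50%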;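 further: 0% = DMSO wells and 100% = digitonin-killed cells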). Particulars: HepG2 viability, 24-48 h, at 10 µM, active compounds read high.
Assay [3] addresses L-lactate dehydrogenase (Plasmodium falciparum (isolate CDC / Honduras)) (UniProt Q27743). Description: PfLDH activity inhibition – cell lysate, 3D7 strain, counter-screen for P. falciparum growth inhibition project (AID 2304).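 Further: 0% = vehicle and 100% = reference inhibitor.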 Particulars: P. falciparum 3D7 crude extract, LDH APAD/NBT absorbance; at 2 µM; active compounds read high. In general terms: Counterscreens check selectivity or assay interference.

Assay [4] is described as follows: inhibition of 3D7 malaria parasite growth – strain 3D7 (AID 2306).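 Further: 0% = DMSO wells and 100% = chloroquine plus artemisinin control wells.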 Particulars: P. falciparum 3D7 erythrocytic growth, LDH absorbance, 72 h; at 2 µM; active compounds read high.
In assay [5] the target is Calcium-dependent protein kinase 1 (Plasmodium falciparum (isolate 3D7)) (UniProt P62344). Description: PfCDPK1 kinase inhibitors, biochemical, TCAMS library (AID 1159585; cut-off not given, nearly all actives have IC50 up to about 0.98 µM;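 further: inhibitors leave more ATP so luminescence rises with inhibition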). Conditions: recombinant PfCDPK1, Kinase-Glo ATP depletion luminescence.
The target in assay [6] is Plasmodium falciparum protein kinase 6 (PK6, PF3D7_1337100) (UniProt Q8IDW1). As to the kind of experiment: PfPK6 kinase inhibitors, biochemical, TCAMS library (AID 1159586). Particulars: recombinant PfPK6, Kinase-Glo ATP depletion luminescence. A general note: In Kinase-Glo more light means more ATP remaining.
Assay [7] concerns the target Protein kinase 7 (PK7), Plasmodium falciparum 3D7 (PF3D7_0213400) (UniProt Q7YTF7). As to the kind of experiment: inhibition of Plasmodium PK7 catalytic activity – biochemical, TCAMS antimalarial set, Kinase-Glo luminescence (AID 1159587). Conditions: recombinant PfPK7, Kinase-Glo ATP depletion luminescence.
In assay [8] the target is Calcium-dependent protein kinase 4 (Plasmodium falciparum (isolate 3D7)) (UniProt Q8IBS5). Description: PfCDPK4 kinase inhibitors, biochemical, TCAMS library (AID 1159588; cut-off not given, nearly all actives have IC50 up to about 0.91 µM). Conditions: recombinant PfCDPK4, Kinase-Glo ATP depletion luminescence.

SMILES strings stand for the structures. Unmarked numbers belong to inactive results. For some assays here: Measured potencies and affinities stand elsewhere. Calls of active or inactive are those of the source. Unless noted, how the calls were made is not given here.

Sequence of Calcium-dependent protein kinase 1 (Plasmodium falciparum (isolate 3D7)) (P62344 whole entry, looked up): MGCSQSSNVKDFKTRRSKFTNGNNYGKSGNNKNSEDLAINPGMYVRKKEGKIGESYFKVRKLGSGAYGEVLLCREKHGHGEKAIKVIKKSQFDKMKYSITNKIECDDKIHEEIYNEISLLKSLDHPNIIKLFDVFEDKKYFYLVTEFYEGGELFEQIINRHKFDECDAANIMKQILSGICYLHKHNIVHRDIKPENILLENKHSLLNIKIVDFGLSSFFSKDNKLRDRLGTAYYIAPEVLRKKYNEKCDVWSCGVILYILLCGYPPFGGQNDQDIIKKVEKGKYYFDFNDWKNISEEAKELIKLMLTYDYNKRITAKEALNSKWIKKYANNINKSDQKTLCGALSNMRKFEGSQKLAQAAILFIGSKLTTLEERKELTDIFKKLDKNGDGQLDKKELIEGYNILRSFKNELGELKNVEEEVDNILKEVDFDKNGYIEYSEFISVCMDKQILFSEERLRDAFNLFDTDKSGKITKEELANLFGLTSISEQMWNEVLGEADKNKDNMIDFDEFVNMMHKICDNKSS
Sequence of Plasmodium falciparum protein kinase 6 (PK6, PF3D7_1337100) (Q8IDW1 1-305): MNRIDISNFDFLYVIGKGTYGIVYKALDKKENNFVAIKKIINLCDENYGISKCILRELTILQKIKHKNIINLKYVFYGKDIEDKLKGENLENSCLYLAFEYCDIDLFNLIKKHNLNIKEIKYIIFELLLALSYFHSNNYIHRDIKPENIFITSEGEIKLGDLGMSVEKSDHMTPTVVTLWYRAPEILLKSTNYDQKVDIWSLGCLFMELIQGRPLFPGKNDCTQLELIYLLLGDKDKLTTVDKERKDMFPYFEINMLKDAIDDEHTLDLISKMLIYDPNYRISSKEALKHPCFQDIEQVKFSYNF
Sequence of Calcium-dependent protein kinase 4 (Plasmodium falciparum (isolate 3D7)) (Q8IBS5 whole entry, looked up): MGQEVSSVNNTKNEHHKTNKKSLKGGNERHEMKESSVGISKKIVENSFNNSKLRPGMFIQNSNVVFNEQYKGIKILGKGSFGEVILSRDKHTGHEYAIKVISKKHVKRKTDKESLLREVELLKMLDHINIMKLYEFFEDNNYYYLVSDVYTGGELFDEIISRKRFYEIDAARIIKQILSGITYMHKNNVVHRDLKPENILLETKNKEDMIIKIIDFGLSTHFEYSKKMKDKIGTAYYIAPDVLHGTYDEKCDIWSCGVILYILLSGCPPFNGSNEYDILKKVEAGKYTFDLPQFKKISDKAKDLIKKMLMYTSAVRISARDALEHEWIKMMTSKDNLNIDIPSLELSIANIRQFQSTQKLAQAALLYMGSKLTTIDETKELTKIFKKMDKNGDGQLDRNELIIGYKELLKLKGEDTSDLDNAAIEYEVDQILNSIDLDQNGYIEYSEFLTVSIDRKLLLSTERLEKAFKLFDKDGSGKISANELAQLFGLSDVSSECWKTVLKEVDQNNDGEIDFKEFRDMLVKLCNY
Sequence of Protein kinase 7 (PK7), Plasmodium falciparum 3D7 (PF3D7_0213400) (Q7YTF7 1-343): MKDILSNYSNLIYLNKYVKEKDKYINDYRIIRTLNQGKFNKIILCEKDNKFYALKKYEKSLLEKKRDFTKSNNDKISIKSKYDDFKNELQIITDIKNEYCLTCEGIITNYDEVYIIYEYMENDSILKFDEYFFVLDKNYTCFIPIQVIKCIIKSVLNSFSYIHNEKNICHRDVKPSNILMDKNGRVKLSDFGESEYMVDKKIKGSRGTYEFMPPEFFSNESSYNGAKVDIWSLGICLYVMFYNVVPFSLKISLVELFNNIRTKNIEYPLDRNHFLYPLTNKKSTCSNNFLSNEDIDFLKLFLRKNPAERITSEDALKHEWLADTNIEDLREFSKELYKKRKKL
Sequence of L-lactate dehydrogenase (Plasmodium falciparum (isolate CDC / Honduras)) (Q27743 whole entry, looked up): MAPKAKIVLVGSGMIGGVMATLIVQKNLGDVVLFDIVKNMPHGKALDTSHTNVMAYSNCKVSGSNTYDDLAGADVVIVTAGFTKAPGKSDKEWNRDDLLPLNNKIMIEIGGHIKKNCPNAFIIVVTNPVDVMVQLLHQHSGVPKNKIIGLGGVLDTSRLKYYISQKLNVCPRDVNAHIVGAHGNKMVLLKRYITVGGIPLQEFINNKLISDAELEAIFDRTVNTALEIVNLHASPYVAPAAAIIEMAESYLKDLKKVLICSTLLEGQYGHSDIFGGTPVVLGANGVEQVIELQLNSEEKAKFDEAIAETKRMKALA

In the case of `CCc1cc2c(=O)c(-c3nc(C)cs3)c(N)oc2c(CN2CCCCC2)c1O`, the results for the growth inhibition in assay [1] and in assay [4] were 97% (active) and 99% (active), respectively. The inhibition (in general, the change of the read-out against control, counted positive when it falls) in assay [2] was -2%; in assay [3], 0%. Besides, the outcome in assay [5], in assay [6], in assay [7] and in assay [8] was inactive.

For the compound `O=C(C=Cc1ccc(Cl)c(Cl)c1)NCCCCCN1CCCC(CCCNS(=O)(=O)c2ccc(Br)cc2)C1` (configuration not stated), the growth inhibition is 5% in assay [1] and 88% (active) in assay [4]. Also, the inhibition is 43% in assay [2] and -2% in assay [3]. Moreover, the outcome in assay [5], in assay [6], in assay [7] and in assay [8] was inactive.

Turning to `Cn1cc(CN2CCCC(COC(c3ccc(F)cc3)c3ccc(F)cc3)C2)cn1` (configuration not stated), the growth inhibition in assay [1] is 100% (active); in assay [4], 98% (active). For the same compound, the values for the inhibition in assay [2] and in assay [3] were 15% and 4%, respectively. Further, the outcome in assay [5], in assay [6], in assay [7] and in assay [8] was inactive.

As for `CO/C(=C\C=C\c1cc2cc(Cl)c(Cl)cc2[nH]1)C(=O)NCCCN1CCN(c2cccc(CCO)c2)CC1`, the results for the growth inhibition in assay [1] and in assay [4] were 32% and 101% (active), respectively. Also, the inhibition was 61% (active) in assay [2] and -1% in assay [3]. Moreover, the outcome in assay [5], in assay [6], in assay [7] and in assay [8] was inactive.
